Results from PubChem BioAssay (Tox21).
Inconclusive results are not listed. A number with no mark means an inactive call. Calls of active or inactive are those of the source. Unless noted, calls come from the whole dose curve; as a rule, active = well fitted inhibition curve with a large enough effect in the signal ratio in the repeat runs; inconclusive = weak or mixed curves, or effect the other way; inactive = flat fitted curve, though single readings scatter; the % refers to the signal ratio.

test: qHTS assay for small molecule disruptors of the mitochondrial membrane potential - cell viability (AID 720634; calls by dose curve;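 note: human HepG2 liver cancer cells; nearly all actives have a fitted effect of over 20% in size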); details: HepG2 viability, ATP luminescence (CellTiter-Glo), 1 h; series mostly up to 83.2 µM; activity change, negative = cytotoxicity: at the top concentration
How it was run: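 Measuring cytotoxicity alongside mitochondrial potential, the screen quantified ATP by luminescence in HepG2 cells after 1 hr compound incubation and a 30 min room-temperature CellTiter-Glo step.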
% is set by controls: 0 for no effect and ±100 for the full control effect.

SMILES | activity change, negative = cytotoxicity
CCCCCCCCCCCCCCCCOP(=O)([O-])OCC[N+](C)(C)C | 11.3%
CN(CCCN1c2ccccc2CCc2ccccc21)CC(=O)c1ccc(Cl)cc1 | 19.6%
CCOC(=O)CS | 12.1% [at 95.3 µM]
CCOC(=O)COc1ccc2c(c1)CC(NCC(O)c1cccc(Cl)c1)CC2 (configuration not stated) | 5.2%
Oc1ccccc1F | -7.65%

test: qHTS assay for small molecule disruptors of the mitochondrial membrane potential (AID 720635); details: HepG2 mitochondrial membrane potential, Mito-MPS dye ratio; series mostly up to 83.2 µM; ratio activity, negative = MMP loss: at the top concentration; note: potency is the fitted concentration of half-maximal effect
How it was run: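 HepG2 cells exposed to compound 1 hr at 37C, then Mito-MPS dye 30 min. Ratio read of aggregate (540/590 nm) versus monomer (490/535 nm) fluorescence.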

SMILES | ratio activity, negative = MMP loss | Potency
NC1=NCC2c3ccccc3Cc3ccccc3N12 (configuration not stated) | 14.4% | –
Cc1cc2c(s1)Nc1ccccc1N=C2N1CCN(C)CC1 | 4.66% | –
CCN(CC)CC1CCCCN1CC(=O)N1c2ccccc2C(=O)Nc2cccnc21 (configuration not stated) | 9.32% | –
CC(C)O | 10.5% [at 95.3 µM] | –
O=C(CC(=O)C(F)(F)F)c1ccccc1 | – | 15.6 µM (active)
CC1=NN(c2cc(Cl)c(S(=O)(=O)O)cc2Cl)C(=O)C1N=Nc1ccc(S(=O)(=O)O)cc1 (configuration not stated) | 21.7% | –
O=C(Cl)c1cccc([N+](=O)[O-])c1 | -25.1% | –
Cc1c(N)cccc1N | – | 17.6 µM (active)
O=C1CCCCCCCCCCC(=O)OCCO1 | – | 27.3 µM (active)
CCCCC(=O)O[C@]1(C(=O)CO)[C@H](C)C[C@H]2[C@@H]3CCC4=CC(=O)C=C[C@]4(C)[C@@]3(F)[C@@H](O)C[C@@]21C | – | 10.6 µM (active)
Oc1ccccc1F | 7.72% | –
O=C1Nc2ccc([N+](=O)[O-])cc2C1=O | – | 68.5 µM (active)
